# Measured values taken from PubChem BioAssay AID504339 (National Center for Advancing Translational Sciences (NCATS), 2011).
# The whole screen tested about 390,000 compounds, of which about 17,000 (4.4%) were called active. About 8% were inconclusive and are not listed. The sample holds actives, similar compounds and a random draw of the others, so the mix is not that of the screen. A number with no mark means an inactive call. Calls follow the shape of the dose curve; as a rule, active = well fitted inhibition curve with a large enough effect; inconclusive = small, poorly fitted or top-dose-only effect; inactive = no such curve, though single readings can be large or run the other way.
# Target: Lysine-specific demethylase 4A (Homo sapiens) (UniProt O75164)
# Sequence (O75164 whole entry, looked up, the tested form may be a part): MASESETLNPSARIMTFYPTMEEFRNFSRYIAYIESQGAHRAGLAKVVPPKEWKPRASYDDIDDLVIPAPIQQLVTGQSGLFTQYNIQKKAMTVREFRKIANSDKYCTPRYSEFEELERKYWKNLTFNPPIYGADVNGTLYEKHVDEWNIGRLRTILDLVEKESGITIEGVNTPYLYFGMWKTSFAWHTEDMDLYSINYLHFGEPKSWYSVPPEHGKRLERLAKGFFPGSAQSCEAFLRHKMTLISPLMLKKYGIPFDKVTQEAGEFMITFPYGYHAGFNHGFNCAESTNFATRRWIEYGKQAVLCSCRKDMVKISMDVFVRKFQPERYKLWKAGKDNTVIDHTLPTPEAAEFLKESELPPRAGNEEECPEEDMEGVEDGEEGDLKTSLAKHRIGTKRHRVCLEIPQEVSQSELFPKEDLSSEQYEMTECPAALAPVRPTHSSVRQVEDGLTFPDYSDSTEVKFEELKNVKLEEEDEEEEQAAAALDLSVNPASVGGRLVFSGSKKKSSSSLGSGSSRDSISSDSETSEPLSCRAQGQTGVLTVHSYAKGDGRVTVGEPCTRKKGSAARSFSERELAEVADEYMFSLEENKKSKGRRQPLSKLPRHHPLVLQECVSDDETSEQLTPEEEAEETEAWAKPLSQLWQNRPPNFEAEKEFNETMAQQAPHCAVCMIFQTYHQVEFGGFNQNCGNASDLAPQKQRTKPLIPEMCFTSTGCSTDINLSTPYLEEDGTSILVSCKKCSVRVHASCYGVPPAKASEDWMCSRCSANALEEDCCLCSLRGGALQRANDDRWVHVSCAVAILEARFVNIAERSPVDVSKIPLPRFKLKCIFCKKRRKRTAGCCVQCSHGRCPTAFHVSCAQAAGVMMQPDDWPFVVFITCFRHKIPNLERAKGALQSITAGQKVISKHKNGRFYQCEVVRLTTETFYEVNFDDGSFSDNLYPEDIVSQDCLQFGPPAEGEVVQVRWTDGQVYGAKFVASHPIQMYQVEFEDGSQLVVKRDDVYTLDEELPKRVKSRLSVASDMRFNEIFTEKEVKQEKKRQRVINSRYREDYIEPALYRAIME
# Experiment: qHTS Assay for Inhibitors of JMJD2A-Tudor Domain; also: nearly all actives have a fitted effect of over 50% in size
# Settings: AlphaScreen JMJD2A-Tudor / H3K4me3 peptide binding; series mostly up to 114 µM; activity change, negative = inhibition: at the top concentration
# % is scaled to controls: 0 for no effect and ±100 for the full control effect; potency is read from the fitted curve at half-maximal effect.
Structure (SMILES),"activity change, negative = inhibition",Potency
COc1ccc(C(=O)COC(=O)c2ccc3ccccc3n2)cc1,0.744%,
CCn1c(SCC(=O)NNC(=O)c2ccc(OC)cc2)nnc1C(C)C,-10.6%,
N#Cc1nc(NCc2ccc(Cl)c(Cl)c2)c2ncn(CCCO)c2n1,-21.3%,
CSc1ccc(CCNC(=O)c2cc(C)nc3c2c(C)nn3-c2cccc(F)c2)cc1,7.77%,
O=C(O)CCC(=O)N(Cc1ccccc1)Cc1ccccc1,-17.7%,
Cc1ccc(-c2cnc(C3CC3)o2)cc1S(=O)(=O)Nc1cccc(C)c1C,-26.8%,
COc1ccc(N=C2C=CC(=O)O2)cc1,,79.4 µM (active)
COc1ccc(C2C(C#N)=C(N)N(c3ncn[nH]3)C3=C2C(=O)CCC3)cc1 (stereo not drawn),-18% [at 11.4 µM],
COc1ccc(Br)cc1/C=N/Nc1ccc(S(=O)(=O)Nc2ccccc2C(=O)O)cc1[N+](=O)[O-],,17.8 µM (active)
COc1ccccc1C(=O)Nc1ccc(Nc2ccccc2)cc1,3.79%,
COc1ccc(CCNc2ncnc3onc(-c4ccc(Cl)cc4)c23)c(OC)c1,3.24%,
NC(=O)c1ccc(CN2CCC(Cc3ccccc3)CC2)cc1,-11.7%,
Cc1ccc(C)c(CNC(=O)c2cc3ccccn3n2)c1,-3.25%,
Oc1c(Cl)cc(Cl)c(Cl)c1Cc1c(O)c(Cl)cc(Cl)c1Cl,,79.4 µM (active)
Cc1cc2c(s1)c1cnn(Cc3cc(F)c(Cl)cc3Cl)c(=O)c1n2C,6.85%,
Cc1nc([N+](=O)[O-])cn1CC(=O)Nc1ccc2c(c1)OCO2,-9.8%,
Cc1cccc(NC(=O)CSCC(=O)Nc2nnc(C3CC3)s2)c1,-2.27%,
Cn1nc(-c2ccccc2)c(-c2ccccc2)c(C(=O)Nc2ccc(S(N)(=O)=O)cc2)c1=O,-18.9%,
CCOC(=O)c1ccccc1NC(=O)c1nn(-c2ccc(OC)c(Cl)c2)c(=O)c2c1c1ccccc1n2C,0%,
Cc1ccc(Cl)cc1-n1ncc2c(N3CCC(C(N)=O)CC3)ncnc21,-7.65%,
Cc1ccc(/C=C/C(=O)Nc2ccc([N+](=O)[O-])c(NC(=O)/C=C/c3ccc(C)o3)c2)o1,,79.4 µM (active)
CCn1c(=O)c2cc(C(=O)NCCc3ccc(Cl)cc3)sc2c2ccccc21,-11.4%,
Cc1nc(Nc2ccc3c(c2)OCCO3)c2nnn(Cc3ccccc3Cl)c2n1,-26%,
CCOC(=O)C1C(=O)NCC1c1ccccc1 (stereo not drawn),-4.29%,
CCN(CC)S(=O)(=O)c1ccc2c(c1)N(CC(=O)NCc1ccccc1)C(=O)CS2,5.09%,

Structure (SMILES),"activity change, negative = inhibition",Potency
CCOC(=O)N1CCN(C(=O)C2CCN(Cc3ccc(OC)cc3OC)CC2)CC1,,1 µM (active)
Cc1cc(/C=N/NC(N)=O)c(C)n1C1CCCCC1,-26.2%,
CCCN(CCC)CCNC(=O)Cn1cnc2sc(C)c(S(=O)(=O)N3CCC(C)CC3)c2c1=O,-15.4%,
COc1ccc(-c2cc(=O)c3c(O)cc(O[C@@H]4O[C@H](CO[C@@H]5O[C@@H](C)[C@H](O)[C@@H](O)[C@H]5O)[C@@H](O)[C@H](O)[C@H]4O)cc3o2)cc1O,,20 µM (active)
Cc1ccc(NC(=O)c2cc(-c3ccc(C)o3)nc3ccccc23)nc1,,35.5 µM (active)
O=C(NCc1ccccc1Cl)c1cccn1-c1nnc(N2CCCCC2)s1,-28.2%,
CCc1nnc(NC(=O)c2ccc(S(=O)(=O)NC3CCCCC3)cc2)s1,-5.81%,
Cc1ccc(-c2cc(C(=O)Oc3ccccc3Cl)no2)cc1C,101%,
Cc1ccccc1C(=O)NCc1nc(-c2ccc(Cl)cc2)no1,-14.9%,
C/C(=N\NC(=O)Cc1ccc(Cl)cc1)c1ccccn1,,56.2 µM (active)
CCOc1cccc(/C=N/N2C(=O)CSC2=S)c1O,,20 µM (active)
CCc1nnc(NC(=O)c2nc3nccc(C)n3n2)s1,,35.5 µM (active)
CCN(Cc1ccccc1)S(=O)(=O)c1ccc2c(c1)CCCN2C(C)=O,-0.968%,
Cc1ccc(-c2nnc(Nc3cccc(Br)c3)c3ccccc23)cc1S(=O)(=O)NCC1CCCO1 (stereo not drawn),-10%,
Cc1cc(C)n(-c2nc(C(F)(F)F)nc3ccccc23)n1,-5.54%,
CCc1ccc(NC(=O)N2CCN(C(=O)c3nsc4ccccc34)CC2)cc1,-27.9%,
CCC(CC)NC(=O)/C=C/c1cccc([N+](=O)[O-])c1,6.03% [at 57.1 µM],
COc1cc(CNCCSc2nnnn2C)ccc1OCc1c(F)cccc1Cl,-14.2%,
CCc1ccc2oc(-c3ccc(C)c(NC(=O)/C=C/c4ccco4)c3)nc2c1,-16.7%,
CCc1cccc(OC2OC(CO)C(O)C(O)C2NC(C)=O)c1 (stereo not drawn),-1.03%,
COc1ccc(/C=C/C(=O)c2cc(Br)ccc(=O)c2O)cc1,,31.6 µM (active)
Cc1nnc(C)n1-c1ccc(C(=O)Nc2cccc(Br)c2)cc1,-7.42%,
COc1ccc(-n2c(=O)c3sc4ccccc4c3n(CC(=O)Nc3cccc(C)c3)c2=O)cc1,-7.95%,
CCNC(=O)c1cc2n(n1)CCCN(Cc1ccc(C)cc1)C2=O,6.29%,
Cc1ccc(-c2noc(-c3nnn(-c4cccc(C(F)(F)F)c4)c3N)n2)cc1,-19%,

Structure (SMILES),"activity change, negative = inhibition",Potency
COc1ccc(Cl)cc1NC(=O)C(C)Sc1nc2c(c(=O)[nH]1)CCCC2 (stereo not drawn),-10.9%,
COCCCNC(=O)[C@H]1N2C(=O)c3ccccc3C2SC1(C)C (stereo partly drawn),,22.4 µM (active)
Cc1ccc(C)c(Nc2nnc(-c3ccc(C)c(S(=O)(=O)N4CCCCC4)c3)c3ccccc23)c1,-15.7%,
CCc1cc2c(cc(C(=O)OC)n2Cc2nc(-c3ccc(C)cc3)oc2C)s1,-12.4%,
CN1C2CCC1CC(NC(=O)c1ccc([N+](=O)[O-])cc1)C2 (stereo not drawn),-6.06%,
Cc1c(C)c(C)c(S(=O)(=O)NCCc2ccccn2)c(C)c1C,-7.58%,
Cn1nnnc1SCCCNCc1ccc(Cl)cc1,5.96%,
COc1ccc(C2=Nn3c(nnc3-c3ccccc3O)SC2)cc1,-17.9%,
O=C(Nc1nc2ccc(F)cc2s1)c1nc(SCc2ccccc2F)ncc1Cl,-16.7%,
COc1ccccc1-c1ccnc2[nH]n(-c3ccccc3)c(=O)c12,-30.2%,
O=C(c1cc2ccccc2s1)N1CCN(c2ccccn2)CC1,-5.3%,
Nc1ccc2nc3c(=O)[nH]c(=S)[nH]c3nc2c1,,2.51 µM (active)
CCc1cccc(NC(=O)Cn2nc(CC)n3c(cc4cc(C)ccc43)c2=O)c1,0%,
NNc1nc2c(Cl)cccc2s1,,63.1 µM (active)
Cc1ccc2sc(N(Cc3cccnc3)C(=O)C3COc4ccccc4O3)nc2c1C (stereo not drawn),-15.6%,
Cc1ccccc1NC(=O)Cn1c(=O)n(CCCCC(=O)NCc2ccccc2Cl)c(=O)c2ccccc21,-7.85%,
C=C(C)C(=O)Nc1cccc(C2=NOC3(C2)C[C@H](C(N)=O)N(C(=O)C(c2ccccc2)c2ccccc2)C3)c1 (stereo partly drawn),,11.2 µM (active)
Brc1nc2ncnc(NCc3ccco3)c2[nH]1,-4.62% [at 57.1 µM],
COn1c(=O)c(=O)n(OC)c2ccccc21,-17.5%,
COc1cc2nc(SCC(=O)Nc3ccccc3F)n3nc(-c4ccccc4)nc3c2cc1OC,-20.3%,
COc1ccc(/C=C/c2nc(C#N)c(NCc3ccc(F)cc3)o2)cc1OC,-17.6%,
CCN(c1ccccc1)S(=O)(=O)c1cc(C(=O)NCc2ccccn2)ccc1C,-17.2%,
CCn1c(SCC(=O)c2ccc(Cl)s2)nnc1-c1cccs1,-16.4%,
O=C(Nc1ccc2nc(SCC(=O)N3CCCc4ccccc43)sc2c1)c1ccc(Cl)cc1,-9.27%,
O=C1c2ccccc2C(=O)N1CCCc1nc(-c2ccccc2)no1,11.5%,

Structure (SMILES),"activity change, negative = inhibition",Potency
CN(C)/C=C/C(=O)c1ccccc1F,5.26%,
Cc1ccc(CCNC(=O)Cn2c(-c3cccs3)cc3cc(F)ccc32)cc1,-6.62%,
COc1ccccc1/C=N/N1CCN(Cc2ccccc2Cl)CC1,,44.7 µM (active)
CN(Cc1ccccc1)C(=O)c1cc2c(=O)n(C)c3ccccc3c2s1,-1.67%,
Cc1cccc(OCCCC(=O)Nc2sc3c(c2C(N)=O)CCC(C)C3)c1 (stereo not drawn),-22.5%,
CCCCSc1ncnc2c1sc1nc(N3CCOCC3)c3c(c12)CCCC3,-5.84%,
Cc1nc(Cl)c(C#N)c2c1CCCC2,-0.685%,
COc1cc(/C=C2\C(=N)N3N=C(CC(=O)N4CCOCC4)SC3=NC2=O)cc(OC)c1OC,-13%,
Cc1ccccc1CN1C[C@@H]2C[C@@H](c3cn(C)nc3-c3ccccc3)N3CCC[C@@]23C1=O,,63.1 µM (active)
Cc1ccc2nc(NC(=O)c3nc(SCc4ccccc4F)ncc3Cl)sc2c1,-12.3%,
Cc1cc(NS(=O)(=O)c2ccc3oc(=O)c4ncn(C)c4c3c2)ccc1Br,4.17%,
Fc1ccc(-n2ncc3c(Nc4ccc(Oc5ccccc5)cc4)ncnc32)cc1,-4.89%,
Cc1cccc(NC(=O)c2cc3c(C)nn(-c4ccccc4)c3s2)c1,0.687%,
CN(C)[C@@H]1C(=O)C(C(N)=O)=C(O)[C@@]2(O)C(=O)C3=C(O)c4c(O)ccc(Cl)c4[C@@H](O)[C@H]3C[C@@H]12,,25.1 µM (active)
CC(=O)Nc1nc(N(C)C)nc(N(C)C)n1,-0.687%,
COc1cccc(NC(=O)N2CCN(C(=O)c3nsc4ccccc34)CC2)c1,0%,
CN1C(=O)/C(=C/c2ccco2)SC1=Nc1cccc(C(=O)O)c1,,79.4 µM (active)
O=C(C1CC(=O)N(C2CCCCC2)C1)N1CCN(c2ccccc2)CC1 (stereo not drawn),-33.1%,
COc1ccc(-c2cc3ncccc3cn2)cc1,-16.9%,
CCOc1ccc(CCNC(=O)c2c(C)oc3ncn(C)c(=O)c23)cc1,2.91%,
CCOc1cc(C2C(C(=O)c3ccco3)=C(O)C(=O)N2Cc2ccccc2)ccc1O (stereo not drawn),-27.6%,
CC(C)CC(=O)NC(=S)NNC(=O)c1cccc([N+](=O)[O-])c1,-17.9%,
Cc1oc(-c2ccccc2F)nc1CN1CCC(C(=O)NCCc2ccc(Cl)cc2)CC1,-14.5%,
